Source: the supplement of paper PMC6607015
Where a name gives a salt, the structure may show the parent alone.

Experiments:
Details in all cases: compound concentration in added solution (µM; 5 µl added to 20 µl cells): 10; 18 h
A431 [1] = assay: LBPA endosome anti-LBPA integrated intensity (sum per cell), Z-score; higher = more LBPA staining
Method in brief: (§1)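 HeLa MZ or A431 cells (3,500/well in 20 µl) were seeded onto 5 µl of 10 µM compound solution in duplicate 384-well imaging plates, incubated 18 h, then fixed in 4% PFA. Cells were stained with 6C4 anti-LBPA antibody, filipin, propidium iodide and CellTracker green, and four 20× images were taken per well. MetaXpress segmentation gave per-cell integrated LBPA or filipin intensity, either whole-cell or within LBPA endosomes. Values are Z-scores normalised in AcuityXpress.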

HeLa MZ [2] = assay: as above
Method in brief: as §1

A431 [3] = assay: whole-cell filipin (free cholesterol) integrated intensity, Z-score; higher = more cholesterol staining
Method in brief: as §1

HeLa MZ [4] = assay: as above
Method in brief: as §1

A431 [5] = assay: filipin (cholesterol) integrated intensity within LBPA endosomes, Z-score; higher = more cholesterol in LBPA endosomes
Method in brief: as §1

HeLa MZ [6] = assay: as above
Method in brief: as §1

Compound	LBPA endosome anti-LBPA integrated intensity (z-score) (A431 [1])	LBPA endosome anti-LBPA integrated intensity (z-score) (HeLa MZ [2])	whole-cell filipin (z-score) (A431 [3])	whole-cell filipin (z-score) (HeLa MZ [4])	filipin (z-score) (A431 [5])	filipin (z-score) (HeLa MZ [6])
Oc1c(I)cc(Cl)c2cccnc12 [Clioquinol]	-0.492	-0.976	-0.314	0.216	-0.526	-0.604
C/C=C(/C(=C/C)c1ccc(O)cc1)c1ccc(O)cc1 [Dienestrol]	-0.546	-0.673	-0.449	-0.338	-0.497	-0.451
CCOC(=O)O[C@]1(C(=O)COC(=O)CC)CC[C@H]2[C@@H]3CCC4=CC(=O)C=C[C@]4(C)[C@H]3[C@@H](O)C[C@@]21C [Prednicarbate]	-0.408	-0.375	0.46	0.0462	-0.282	-0.201
Cc1ccc(S(=O)(=O)NC(=O)NN2CCCCCC2)cc1 [Tolazamide]	-0.639	-1.11	-0.852	-0.547	-0.571	-0.672
CC1(C)[C@@H](OC(=O)CCC(=O)O)CC[C@]2(C)[C@H]3C(=O)C=C4[C@@H]5C[C@@](C)(C(=O)O)CC[C@]5(C)CC[C@@]4(C)[C@]3(C)CC[C@@H]12 [Carbenoxolone disodium salt]	-0.362	0.399	-0.0877	0.214	-0.408	-0.356
CCN(CC)CCOCCOC(=O)C1(c2ccccc2)CCCC1 [Carbetapentane citrate]	0.618	1.63	0.819	0.39	0.894	0.461
NC(=O)c1cc[n+](CC2=C(C(=O)[O-])N3C(=O)[C@@H](NC(=O)[C@@H](c4ccccc4)S(=O)(=O)O)[C@H]3SC2)cc1 [Cefsulodin sodium salt]	-0.471	-0.634	-0.331	-0.0382	-0.357	-0.398
O=C1c2c(O)cccc2Cc2cccc(O)c21 [Anthralin]	-0.344	0.592	0.169	2.01	-0.334	-0.134
CN(C)CCCOc1nn(Cc2ccccc2)c2ccccc12 [Benzydamine hydrochloride]	1.07	2.25	1.71	-0.196	1.63	0.942
CC[C@H]1OC(=O)[C@H](C)[C@@H](O[C@H]2C[C@@](C)(OC)[C@@H](O)[C@H](C)O2)[C@H](C)[C@@H](O[C@@H]2O[C@H](C)C[C@H](N(C)C)[C@H]2O)[C@](C)(O)C[C@@H](C)CN(C)[C@H](C)[C@@H](O)[C@]1(C)O [Azithromycin]	4.39	1.79	0.331	0.115	1.25	1.45
CO[C@@]1(NC(=O)C(C(=O)O)c2ccc(O)cc2)C(=O)N2C(C(=O)O)=C(CSc3nnnn3C)CO[C@@H]21 (stereo partly drawn) [Moxalactam disodium salt]	-0.477	0.127	-0.129	0.413	-0.413	-0.25
CCN1CCCC1CNC(=O)c1cc(S(=O)(=O)CC)c(N)cc1OC (stereo not drawn) [Amisulpride]	-0.554	-0.244	-0.77	-0.754	-0.543	-0.453
CC[C@H](C)C(=O)O[C@H]1CCC=C2C=C[C@H](C)[C@H](CC[C@@H]3C[C@@H](O)CC(=O)O3)[C@H]21 [Mevastatin]	-1.03	-2.17	-1	-0.345	-0.746	-0.0775
O=C(O)Cc1ccccc1Nc1c(Cl)cccc1Cl [Diclofenac sodium]	-0.542	-0.789	-0.65	-0.702	-0.505	-0.603
CCCNC(C)C(=O)Nc1c(C)csc1C(=O)OC (stereo not drawn) [Articaine hydrochloride]	-0.511	-1.09	-0.0579	-0.354	-0.492	-0.461
Nc1nc(=O)c2nc(CNc3ccc(C(=O)N[C@@H](CCC(=O)O)C(=O)O)cc3)cnc2[nH]1 [Folic acid]	-0.628	-1.15	-0.811	-0.635	-0.597	-0.671
CC/C(=C(\c1ccccc1)c1ccc(OCCN(C)C)cc1)c1ccccc1 [Tamoxifen citrate]	2.11	0.441	0.819	0.438	2.05	2.47
CC[C@H](C)[C@H](N)C1=N[C@H](C(=O)N[C@@H](CC(C)C)C(=O)N[C@H](CCC(=O)O)C(=O)N[C@H](C(=O)N[C@H]2CCCCNC(=O)[C@H](CC(N)=O)NC(=O)[C@@H](CC(=O)O)NC(=O)[C@H](Cc3cnc[nH]3)NC(=O)[C@@H](Cc3ccccc3)NC(=O)[C@H]([C@@H](C)CC)NC(=O)[C@@H](CCCN)NC2=O)[C@@H](C)CC)CS1 [Bacitracin]	-0.168	0.277	-0.0253	0.293	-0.368	-0.388
CC1=C(CC(=O)O)c2cc(F)ccc2/C1=C\c1ccc([S+](C)[O-])cc1 (stereo not drawn) [Sulindac]	-0.696	-1.83	-0.98	-1	-0.655	-0.701
CN1[C@@H]2CC[C@H]1C[C@@H](OC(c1ccccc1)c1ccccc1)C2 [Benztropine mesylate]	2.51	2.77	3.07	3.74	2.51	2.8
c1ccc2[nH]c(-c3cscn3)nc2c1 [Tiabendazole]	-0.626	-1.01	-0.678	-0.558	-0.54	-0.645
O=C(CCCN1CCN(c2ccccn2)CC1)c1ccc(F)cc1 [Azaperone]	-0.0879	0.592	0.0723	0.216	-0.168	0.329
CN(C)c1nc(N(C)C)nc(N(C)C)n1 [Altretamine]	-0.54	-1.33	-0.283	-0.6	-0.517	-0.671
